# According to the supplement of paper PMC3334620:
# The full ranking holds about 33,000 sequences; the median of “E-score (-0.5 to 0.5)” is about -0.053, and the highest 2% start at about 0.37. Only a selection was taken, and the highest values are over-represented in it overall.
# Target: Hap1 (UniProt P0CE41)
# Experiment: PBM E-score (8-mer binding enrichment) (E-score (-0.5 to 0.5)); higher = stronger / more preferred TF binding
# Details: protein concentration: 200 nM; construct: GST-DNA-binding domain
# Procedure: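 Universal 'all 10-mer' protein binding microarrays (Agilent AMADID 015681) probed with GST-tagged S. cerevisiae TFs (full-length or DBD) made by in vitro transcription/translation (PURExpress), about 100-200 nM. Bound TF was detected with fluorescent anti-GST. Each ungapped 8-mer (which stands for itself and its reverse complement) is scored by the PBM enrichment score (E-score), a modified Wilcoxon-Mann-Whitney statistic from -0.5 to +0.5, computed with the Universal PBM Analysis Suite. Scale: above 0.35 generally sequence-specific binding.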
# Sequence of UniProt P0CE41 (P0CE41 whole entry): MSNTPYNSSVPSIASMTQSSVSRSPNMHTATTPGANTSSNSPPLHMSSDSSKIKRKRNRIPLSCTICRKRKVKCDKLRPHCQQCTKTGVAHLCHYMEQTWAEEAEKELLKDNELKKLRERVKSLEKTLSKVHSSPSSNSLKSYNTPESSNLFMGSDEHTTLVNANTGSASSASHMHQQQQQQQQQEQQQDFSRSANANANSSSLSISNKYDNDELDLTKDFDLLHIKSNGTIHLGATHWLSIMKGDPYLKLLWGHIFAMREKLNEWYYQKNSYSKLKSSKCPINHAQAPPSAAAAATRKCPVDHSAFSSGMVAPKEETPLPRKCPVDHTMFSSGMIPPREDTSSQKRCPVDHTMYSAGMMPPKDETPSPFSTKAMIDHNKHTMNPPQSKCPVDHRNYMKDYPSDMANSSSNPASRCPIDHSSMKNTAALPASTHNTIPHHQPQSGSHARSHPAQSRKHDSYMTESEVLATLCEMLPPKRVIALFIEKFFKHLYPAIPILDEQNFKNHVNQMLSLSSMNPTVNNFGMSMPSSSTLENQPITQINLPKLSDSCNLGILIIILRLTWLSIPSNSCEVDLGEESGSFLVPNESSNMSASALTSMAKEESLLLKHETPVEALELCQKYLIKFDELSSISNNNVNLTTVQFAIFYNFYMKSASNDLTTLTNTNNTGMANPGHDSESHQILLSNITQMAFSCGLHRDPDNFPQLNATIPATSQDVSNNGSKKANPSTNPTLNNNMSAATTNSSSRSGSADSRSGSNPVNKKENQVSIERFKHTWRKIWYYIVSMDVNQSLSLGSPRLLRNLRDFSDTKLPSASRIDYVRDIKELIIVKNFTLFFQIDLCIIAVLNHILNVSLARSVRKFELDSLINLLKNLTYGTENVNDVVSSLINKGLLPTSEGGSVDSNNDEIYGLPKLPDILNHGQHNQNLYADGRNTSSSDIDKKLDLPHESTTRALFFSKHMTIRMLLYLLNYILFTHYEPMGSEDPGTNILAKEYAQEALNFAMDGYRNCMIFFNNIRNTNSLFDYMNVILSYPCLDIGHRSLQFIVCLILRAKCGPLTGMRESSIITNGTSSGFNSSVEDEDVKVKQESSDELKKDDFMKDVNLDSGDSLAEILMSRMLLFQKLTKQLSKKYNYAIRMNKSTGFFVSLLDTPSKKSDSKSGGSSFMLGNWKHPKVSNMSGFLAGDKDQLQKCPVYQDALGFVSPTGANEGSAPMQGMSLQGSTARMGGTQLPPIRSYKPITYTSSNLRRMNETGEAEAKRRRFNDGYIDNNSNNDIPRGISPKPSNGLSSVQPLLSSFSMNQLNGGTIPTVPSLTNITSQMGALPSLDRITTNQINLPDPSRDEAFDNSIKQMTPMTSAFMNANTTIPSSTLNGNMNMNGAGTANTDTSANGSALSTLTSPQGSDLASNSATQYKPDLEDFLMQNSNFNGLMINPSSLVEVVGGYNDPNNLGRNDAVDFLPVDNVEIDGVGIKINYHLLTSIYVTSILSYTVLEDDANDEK
row,Sequence,PBM E-score
1,GACTCCGC,0.174
2,AACCCGAT,0.375
3,ATTCCGGA,0.432
4,CGCGTTGC,0.159
5,AGAGTAGA,0.0496
6,CTCGGGTA,0.264
7,ACTGCGTG,-0.275
8,CGGGTTTA,0.474
9,AAGCCGGT,0.332
10,TCCGGTAA,0.442
11,ACCTCGAA,-0.135
12,ACCGCAGT,0.106
13,AACCGATT,0.263
14,CGCAGGGC,-0.0256
15,ATCCGGAT,0.414
16,AGAGTTAC,-0.312
17,GTACGGAA,0.28
18,GACCGAAC,0.347
19,GTCAGCAA,-0.157
20,GCGCCGGA,0.368
21,GGCGGAGA,0.36
22,TGTCCTAA,-0.338

row,Sequence,PBM E-score
1,CTGGTGAC,-0.288
2,CACAGCTG,-0.194
3,TGCGGAAA,0.213
4,ACGGGGAG,-0.0069
5,CAGATAGG,-0.142
6,TGGACTAA,-0.117
7,ATACTCCA,-0.15
8,CCGAAAGC,0.369
9,ATGTACGA,0.105
10,ATTCCCTC,-0.083
11,ATTCGGGG,0.393
12,AAGTCCGA,0.467
13,CCGGAAGA,0.365
14,AATCCCTG,-0.18
15,ATACCCCC,0.283
16,AGGAGGCC,-0.254
17,ATAACGCA,0.0362
18,AGAGCGGA,0.13
19,ACAAAAGC,0.0095
20,CTCACAGA,-0.242
21,AGTTTGAG,-0.0293
22,CCTCTAAG,-0.337

row,Sequence,PBM E-score
1,ACTGCTAG,-0.267
2,ATTTTTGA,-0.132
3,CACCCCAC,-0.026
4,ACCACACT,-0.0326
5,AAGGCCGG,0.408
6,GACGATAC,0.0839
7,CCGAAAGA,0.319
8,ATTCCGCA,0.196
9,CCCGGAAA,0.411
10,CCCCTCCC,-0.00587
11,CGCGGCAG,0.1
12,GTTTCCGA,0.379
13,CATGTCCG,0.372
14,CCCACCGC,0.153
15,AGCCAGCA,-0.268
16,ACAAGAGC,-0.109
17,GGGGCATA,0.0612
18,ACTAGGCG,-0.0773
19,CTATCGAA,-0.177
20,GAGTCGCC,-0.0011
21,TGATAAAA,-0.0276
22,GGCTCGGA,0.344

row,Sequence,PBM E-score
1,AGTTGCGC,0.0784
2,CACCTGTA,-0.173
3,GGAGTTAA,0.429
4,AACAAATC,-0.00416
5,GAAAGACA,-0.0415
6,CATCCGCC,0.244
7,GCAACCCC,0.0182
8,CCGGTATC,0.433
9,ATCCGCAG,0.208
10,ATCCGGAC,0.439
11,AACTGCCA,-0.186
12,CCCGACCC,0.167
13,ATACCGGA,0.437
14,CGGACTTC,0.405
15,CTCCTCAC,-0.186
16,AGGGAGAA,-0.0602
17,ATCCCCGC,0.371
18,CCCGGAGC,0.354
19,CATATCGA,0.0363
20,AGACTGAT,-0.159
21,GTTGGTTA,-0.0552
22,AGATGAAC,-0.115

row,Sequence,PBM E-score
1,AGCCGATG,0.233
2,CGGTCGTC,0.165
3,CACTCCGA,0.212
4,CGGCCGAC,0.415
5,CCGGTTCA,0.267
6,TCTATGAA,-0.115
7,AGTTATCC,0.106
8,ATGTAGCG,-0.0634
9,AACTTCTG,-0.205
10,CATAGGCG,-0.196
11,AGTCTTCC,-0.0885
12,ATCCGTTG,0.301
13,AGACCGGC,0.235
14,AACTCCCG,0.333
15,ACGGGGAT,0.383
16,CACCGGCG,0.378
17,ACGCCGGG,0.306
18,GAGGGGTA,0.0493
19,TATTTGGA,-0.215
20,CTACTAGC,0.0698
21,CTTCCGGA,0.404
22,CGGCTAGC,0.0611
